The record followed here is PubChem BioAssay (NCI).

Test in all cases: NCI-60 one-dose screen, 48 h (100 = growth as untreated, 0 = no growth, -100 = all killed)
Settings in all cases: 10 µM unless noted

Assay [1] has as its system T-47D breast.
In assay [2] the test system is BT-549 breast.
Assay [3] deals with MDA-MB-435 melanoma.
The test system of assay [4] is SW-620 colon.
The test system of assay [5] is MCF7 breast.
For assay [6], the system named is HCT-116 colon.
The subject of assay [7] is HCC-2998 colon.
Assay [8] relates to KM12 colon.

The panel holds about 83,000 compounds, 20% with a hit somewhere; the sample as a whole holds those more often.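 Values shown are percent growth following 48 h exposure of cells in 96-well plates to a single concentration of compound; below 10 was considered active.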 Values without a mark were called inactive. Activity calls are given as the source filed them.

Turning to `CCCNC(=O)Oc1ccc(/C(=C(\C)c2ccccc2)c2ccc(OCCN3CCCCC3)cc2)cc1`, the growth in assay [1] is 38.7%; in assay [2], 69.8%; in assay [3] it was 78.8%; in assay [4], 80.8%; in assay [5], 27.9%; in assay [6], 46.5%. In assay [7], the growth is 86.9%.

As for `COc1cc(COC(=O)CCCCC[P+](c2ccccc2)(c2ccccc2)c2ccccc2)c(OC)c2c1OCO2`, the growth in assay [1] was 14.7%; in assay [2] it was 55.5%; in assay [3], 41.8%; in assay [4], 58%; in assay [5] it was 47.7%; in assay [6], 33.2%. In addition, in assay [7], the growth was 64.9%.

In the case of `COc1ccc(C(=O)c2cc3c(N)c(C(=O)Nc4cccc5ccccc45)sc3nc2C)cc1`, the growth in assay [1] is 32.6%; in assay [2], 45.1%; in assay [3], -6.84% (active); in assay [4], 21.9%; in assay [5] it was 19.4%; in assay [6], 6.55% (active). In addition, the growth in assay [7] was 20.8%.

Consider `Clc1ccc(N2N=C(c3cccc(Nc4ccncc4)c3)CC2c2ccccc2)cc1` (stereo unspecified), for which the growth in assay [1] was 96.9%; in assay [2], 92.9%; in assay [3], 67.5%; in assay [4], 86.2%; in assay [5], 76.2%; in assay [6], -78.7% (active). Moreover, the growth in assay [7] is 97%.

With `CC(O)/C=C/C=C/C(O)CC/C=C/C(=O)NCC(C)(C)O` (stereo unspecified), the growth in assay [1] was 86.2%; in assay [2], 109%; in assay [3] it was 110%; in assay [4] it was 118%; in assay [5] it was 78.2%; in assay [6], 93.5%. Besides, the growth in assay [7] was 90.6%.

As for `COc1cccc(CCC(=O)c2cc3c(N)c(C(=O)Nc4ccccc4)sc3nc2C)c1`, the growth in assay [1] was 38.2%; in assay [2], 44.8%; in assay [3], -44.5% (active); in assay [4], 22.2%; in assay [5], 10.5%; in assay [6], 14.4%. In addition, the growth in assay [7] is 45.1%.

Regarding `COc1ccc(C(=O)c2cc3c(N)c(C(=O)Nc4cccc(Br)c4C)sc3nc2C)cc1`, the growth was 54.6% in assay [1]; 33.5% in assay [2]; -10.4% (active) in assay [3]; 23.4% in assay [4]; 17.5% in assay [5]; 6.78% (active) in assay [6]. For the same compound, the growth in assay [7] is 18.1%.

Regarding `O=C(Nc1nc2ccc(C(=O)N3CCN(c4ccc(Cl)c(Cl)c4)CC3)cc2s1)c1ccc(NCCc2ccccc2)c([N+](=O)[O-])c1`, the growth was 84.4% in assay [1]; 108% in assay [2]; 111% in assay [3]; 103% in assay [4]; 96.7% in assay [5]; 95% in assay [6]. In addition, in assay [7], the growth was 105%.

As for `CC(=O)c1c(C)[nH]c(-c2nc3ccc(N4CCN(C)CC4)cc3[nH]2)c1-c1ccccc1`, the growth in assay [1] is 20.3%; in assay [2] it was 81.9%; in assay [3], 19.8%; in assay [4], 54.8%; in assay [5], 7.32% (active); in assay [6] it was 59.6%. The growth in assay [7] was 27.8%.

Regarding `O=C(O)c1cn(C2CC2)c2cc(N3CCN(C(=O)C[n+]4cccc5ccccc54)CC3)c(F)cc2c1=O`, the growth in assay [1] was 74%; in assay [2] it was 75.8%; in assay [3], 59.5%; in assay [4], -17.2% (active); in assay [5] it was 45.2%; in assay [6] it was 23.7%. The growth in assay [7] was 106%.

Turning to `COc1ccccc1OCC(=O)N1CCCCCC1`, the growth in assay [1] was 103%; in assay [2] it was 129%; in assay [3], 101%; in assay [4] it was 100%; in assay [5], 92.8%; in assay [6] it was 123%. Besides, the growth in assay [7] was 108%.

In the case of `C=Cc1cc[n+](CCCCCCCCCCCC)cc1`, the growth was 131% in assay [1]; 116% in assay [2]; 104% in assay [3]; 100% in assay [4]; 106% in assay [5]; 97.6% in assay [6]. In addition, in assay [7], the growth is 110%.

As to `CC(Oc1ccc(C(=O)NS(=O)(=O)C(C)(C)C)cc1C(F)(F)F)c1ccc(Oc2ccccc2)cn1` (stereo unspecified), the growth in assay [1] is 60.5%; in assay [2], 67.2%; in assay [3], -4.12% (active); in assay [4] it was 58.4%; in assay [5], 38.9%; in assay [6] it was 60.1%. Besides, in assay [7], the growth was 86.9%.

Consider `[O-][n+]1ccccc1CCN(O)CCc1cccc[n+]1[O-]`, for which the growth in assay [1] was 100%; in assay [2], 101%; in assay [3], 105%; in assay [4] it was 102%; in assay [5], 102%; in assay [6], 94.7%. The growth in assay [7] is 109%.

Regarding `COc1cc2oc(-c3cccc(C(=O)Nc4ccc(Cl)cc4)c3)cc(=O)c2c(OC)c1OC`, the growth in assay [1] is 24.2%; in assay [2] it was 38.5%; in assay [3], 37.5%; in assay [4], 50.4%; in assay [5], 17.2%; in assay [6], 15.3%. In addition, the growth is 22.6% in assay [7] and 26.3% in assay [8].
